Read-out in assay [1]: Transforming growth factor beta 1 (TGFb1), TGFB1 (gene 7040)
In words: BSK_KF3CT_TGFb1: BioMAP Diversity Plus: KF3CT Assay for Transforming growth factor beta 1 (TGFb1) Biomarker Activity (AID 2283072). To be noted: primary human keratinocytes with fibroblasts; actives raise or lower the signal. In outline:
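Read-out: ELISA for TGF-b1 in keratinocyte/foreskin fibroblast human skin co-culture, 24 h after dosing; bidirectional curve fit vs DMSO baseline; gain or loss of signal scored.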

Read-out in assay [2]: C-C motif chemokine 2 (Homo sapiens) (UniProt P13500)
In words: BSK_KF3CT_MCP1: BioMAP Diversity Plus: KF3CT Assay for Monocyte Chemoattractant Protein 1 (MCP1/CCL2) Biomarker Activity (AID 2283073). To be noted: primary human keratinocytes with fibroblasts; actives raise or lower the signal. In outline: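 Human keratinocyte plus foreskin fibroblast primary co-culture exposed to chemical for 24 h. MCP-1 levels measured by ELISA. Bidirectional curve fitting relative to DMSO negative control as baseline.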

Read-out in assay [3]: Matrix Metallopeptidase 9 (MMP9), MMP9 (gene 4318)
In words: BSK_KF3CT_MMP9: BioMAP Diversity Plus: KF3CT Assay for Matrix Metallopeptidase 9 (MMP9) Biomarker Activity (AID 2283074). To be noted: primary human keratinocytes with fibroblasts; actives raise or lower the signal. In outline:
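ELISA read-out of MMP-9 at 24 h post-dosing in a co-culture of human skin keratinocytes and foreskin fibroblasts. Gain or loss of signal was fitted in both directions against DMSO.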

Read-out in assay [4]: urokinase plasminogen activator (uPA), PLAU (gene 5328)
In words: BSK_KF3CT_uPA: BioMAP Diversity Plus: KF3CT Assay for urokinase plasminogen activator (uPA) Biomarker Activity (AID 2283075). The following applies: primary human keratinocytes with fibroblasts; actives raise or lower the signal. In outline: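 Skin co-culture (keratinocytes + foreskin fibroblasts), human primary; 24 h post-dose; uPA by ELISA; gain/loss fit vs DMSO baseline.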

Read-out in assay [5]: CD40, CD40 (gene 958)
In words: BSK_LPS_CD40: BioMAP Diversity Plus: LPS Assay for CD40 Biomarker Activity (AID 2283076). To be noted: primary human HUVEC with PBMC; actives raise or lower the signal. The essentials: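 Primary human umbilical vein endothelial cells co-cultured with peripheral blood mononuclear cells, LPS-stimulated, were dosed with chemical and read 24 h later. CD40 levels were measured by ELISA and fitted bidirectionally against DMSO as negative control and baseline.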

Read-out in assay [6]: E-selectin (Homo sapiens) (UniProt P16581)
In words: BSK_LPS_Eselectin: BioMAP Diversity Plus: LPS Assay for Eselectin Biomarker Activity (AID 2283077). The following applies: primary human HUVEC with PBMC; actives raise or lower the signal. The essentials: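 Human umbilical vein endothelial cells co-cultured with peripheral blood mononuclear cells under LPS stimulation; E-selectin measured by ELISA 24 h after chemical dosing. Activity fitted bidirectionally against DMSO as negative control and baseline.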

Read-out in assay [7]: Interleukin-8 (IL8), CXCL8 (gene 3576)
In words: BSK_LPS_IL8: BioMAP Diversity Plus: LPS Assay for Interleukin-8 (IL8) Biomarker Activity (AID 2283078). The following applies: primary human HUVEC with PBMC; actives raise or lower the signal. The essentials:
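Human umbilical vein endothelial cells co-cultured with PBMC were stimulated with LPS; IL-8 levels were measured by ELISA 24 h after chemical dosing. Activity was fitted bidirectionally against DMSO as negative control and baseline.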

Assay [8] in a line: BSK_LPS_SRB: Viability Assessment in the BioMAP Diversity Plus: LPS Assay (AID 2283079).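 Also: total protein by sulforhodamine B absorbance as a cytotoxicity measure; measured one day after compound addition.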 The following applies: primary human HUVEC with PBMC. In outline: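 Human umbilical vein endothelial cells co-cultured with PBMC (LPS system) were dosed for 24 h. Total protein was stained with 0.1% sulforhodamine B after 10% TCA fixation, read at 560 nm, and fitted bidirectionally against DMSO baseline.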

Read-out in assay [9]: Interleukin-1 alpha (IL1a), IL1A (gene 3552)
In words: BSK_LPS_IL1a: BioMAP Diversity Plus: LPS Assay for Interleukin-1 alpha (IL1a) Biomarker Activity (AID 2283080). To be noted: primary human HUVEC with PBMC; actives raise or lower the signal. In outline:
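Human umbilical vein endothelial cells co-cultured with peripheral blood mononuclear cells were LPS-stimulated and exposed to test chemicals for 24 h. IL-1 alpha was quantified by ELISA, with bidirectional curve fitting against DMSO as the negative control and baseline.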

Read-out in assay [10]: Monocyte Chemoattractant Protein-1 (MCP1), CCL2 (gene 6347)
In words: BSK_LPS_MCP1: BioMAP Diversity Plus: LPS Assay for Monocyte Chemoattractant Protein-1 (MCP1) Biomarker Activity (AID 2283081). To be noted: primary human HUVEC with PBMC; actives raise or lower the signal. In outline:
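HUVEC plus PBMC co-culture (human primary cells, LPS system) exposed to test chemical for 24 h; MCP-1 measured by ELISA. Bidirectional curve fitting against DMSO baseline; parallel SRB total-protein staining flags overt cytotoxicity.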

Assay [11] is described as follows: BSK_LPS_PGE2: BioMAP Diversity Plus: LPS Assay for Prostaglandin E2 (PGE2) Biomarker Activity (AID 2283082).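 As to AC50: secreted prostaglandin E2 measured by ELISA in LPS-stimulated co-culture.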 To be noted: primary human HUVEC with PBMC; actives raise or lower the signal. The essentials:
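ELISA read-out of PGE2 from human umbilical vein endothelial cells co-cultured with peripheral blood mononuclear cells under LPS, 24 h post-dose. Gain or loss of signal scored relative to DMSO baseline.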

Read-out in assay [12]: Macrophage colony-stimulating factor (MCSF), CSF1 (gene 1435)
In words: BSK_LPS_MCSF: BioMAP Diversity Plus: LPS Assay for Macrophage colony-stimulating factor (MCSF) Biomarker Activity (AID 2283083). To be noted: primary human HUVEC with PBMC; actives raise or lower the signal. The essentials: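 Human umbilical vein endothelial cells co-cultured with peripheral blood mononuclear cells were exposed to compound for 24 h. M-CSF levels were measured by ELISA, and bidirectional curve fitting used DMSO as the negative control and baseline.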

Read-out in assay [13]: Tissue Factor, F3 (gene 2152)
In words: BSK_LPS_TissueFactor: BioMAP Diversity Plus: LPS Assay for Tissue Factor Biomarker Activity (AID 2283084). The following applies: primary human HUVEC with PBMC; actives raise or lower the signal. In outline: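 Human umbilical vein endothelial cells co-cultured with peripheral blood mononuclear cells were dosed and stimulated with LPS. Cell-surface CD142 was quantified by ELISA at 24 h. Activity was fitted bidirectionally against DMSO baseline.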

Read-out in assay [14]: Tumor necrosis factor (Homo sapiens) (UniProt P01375)
In words: BSK_LPS_TNFa: BioMAP Diversity Plus: LPS Assay for Tumour Necrosis Factor alpha (TNFa) Biomarker Activity (AID 2283085).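 As to AC50: TNFa protein level quantified by ELISA in the co-culture.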 To be noted: primary human HUVEC with PBMC; actives raise or lower the signal. The essentials:
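HUVEC/PBMC co-culture, LPS-stimulated; 24 h post-dose; TNFa by ELISA; gain or loss of signal fitted bidirectionally vs DMSO baseline.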

Read-out in assay [15]: Vascular cell adhesion molecule 1 (VCAM1), VCAM1 (gene 7412)
In words: BSK_LPS_VCAM1: BioMAP Diversity Plus: LPS Assay for Vascular cell adhesion molecule 1 (VCAM1) Biomarker Activity (AID 2283086). The following applies: primary human HUVEC with PBMC; actives raise or lower the signal. In outline:
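ELISA read-out of VCAM-1 at 24 h post-dosing in an LPS-driven HUVEC/PBMC primary human co-culture; gain or loss of signal fitted bidirectionally against DMSO baseline. Cytotoxicity tracked in parallel cultures by SRB total-protein staining.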

Read-out in another assay: CD38, CD38 (gene 952)
In words: BSK_SAg_CD38: BioMAP Diversity Plus: SAg Assay for CD38 Biomarker Activity (AID 2283087). To be noted: primary human HUVEC with PBMC; actives raise or lower the signal. The essentials: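 Measures CD38 on a human endothelial/PBMC co-culture driven by SEB and TSST-1, 24 h after compound exposure, using ELISA with fluorescence detection; DMSO defines baseline for bidirectional curve fitting.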

Read-out in assay [16]: CD40, CD40 (gene 958)
In words: BSK_SAg_CD40: BioMAP Diversity Plus: SAg Assay for CD40 Biomarker Activity (AID 2283088). To be noted: primary human HUVEC with PBMC; actives raise or lower the signal. In outline: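 Human umbilical vein endothelial cells co-cultured with PBMC; CD40 levels measured by ELISA with fluorescence read-out 24 h after chemical dosing. Gain or loss of signal fitted bidirectionally against DMSO baseline.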

Read-out in a further assay: CD69, CD69 (gene 969)
In words: BSK_SAg_CD69: BioMAP Diversity Plus: SAg Assay for CD69 Biomarker Activity (AID 2283089).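 As to AC50: cell surface CD69 protein quantified by ELISA with fluorescence detection.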 To be noted: primary human HUVEC with PBMC; actives raise or lower the signal. In outline:
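Values derive from bidirectional fitting relative to DMSO vehicle. Cells: umbilical vein endothelium plus peripheral blood mononuclear cells, treated 24 h before fluorescent ELISA for CD69.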

Read-out in assay [17]: Monocyte Chemoattractant Protein-1 (MCP1), CCL2 (gene 6347)
In words: BSK_SAg_MCP1: BioMAP Diversity Plus: SAg Assay for Monocyte Chemoattractant Protein-1 (MCP1) Biomarker Activity (AID 2283090). To be noted: primary human HUVEC with PBMC; actives raise or lower the signal. In outline:
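Values derive from bidirectional fitting of ELISA-measured MCP1 against DMSO controls. Readings were taken 24 h after dosing human vascular endothelial cells co-cultured with peripheral blood mononuclear cells under superantigen stimulation.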

Activity calls are given as the source filed them. The calls were made as follows: active = hit-call score of the fitted dose curve at least 0.9, where 1 is the maximum; inactive = score below 0.9.

Tumor necrosis factor (Homo sapiens), sequence (P01375 whole entry, looked up): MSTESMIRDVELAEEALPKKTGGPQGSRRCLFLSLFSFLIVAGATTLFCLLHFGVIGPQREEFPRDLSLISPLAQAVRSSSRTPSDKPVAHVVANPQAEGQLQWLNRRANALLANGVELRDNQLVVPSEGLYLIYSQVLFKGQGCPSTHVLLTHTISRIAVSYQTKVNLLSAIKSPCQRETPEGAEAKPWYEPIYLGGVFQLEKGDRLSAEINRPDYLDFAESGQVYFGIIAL
E-selectin (Homo sapiens), sequence (P16581 whole entry, looked up): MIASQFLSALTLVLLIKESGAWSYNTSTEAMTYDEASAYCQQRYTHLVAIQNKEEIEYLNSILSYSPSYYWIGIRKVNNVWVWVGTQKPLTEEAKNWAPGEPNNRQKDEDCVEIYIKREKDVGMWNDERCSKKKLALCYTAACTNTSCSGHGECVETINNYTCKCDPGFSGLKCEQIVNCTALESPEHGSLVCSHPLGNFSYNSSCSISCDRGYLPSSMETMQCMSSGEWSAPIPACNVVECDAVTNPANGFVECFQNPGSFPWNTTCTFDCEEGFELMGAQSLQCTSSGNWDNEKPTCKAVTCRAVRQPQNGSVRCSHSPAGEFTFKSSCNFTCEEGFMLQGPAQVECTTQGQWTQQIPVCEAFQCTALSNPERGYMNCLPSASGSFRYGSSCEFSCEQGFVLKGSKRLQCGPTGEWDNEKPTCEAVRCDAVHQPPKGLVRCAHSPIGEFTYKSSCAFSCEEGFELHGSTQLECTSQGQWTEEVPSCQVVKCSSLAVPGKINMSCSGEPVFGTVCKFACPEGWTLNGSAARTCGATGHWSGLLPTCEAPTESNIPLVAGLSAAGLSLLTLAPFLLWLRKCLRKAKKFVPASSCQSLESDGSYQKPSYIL

A word on the AC50: it is the concentration at which the activity in the assay is half-maximal. For the molecule `CCN(CC)C(=O)SCc1ccc(Cl)cc1`, the outcome in [1] is “inactive”; in assay [2] it was “inactive”; in assay [3], “inactive”; in [4] it was “inactive”; in the assay with CD40, CD40 (gene 958) [5], “inactive”; in assay [6], “inactive”. Moreover, the outcome in assay [7], in assay [8], in [9], in assay [10], in [12] and in assay [13] was inactive. Further, the outcome is “inactive” in assay [14]; “inactive” in [15]; “inactive” with CD38, CD38 (gene 952); “inactive” with CD40, CD40 (gene 958) [16]; “inactive” in the assay with CD69, CD69 (gene 969); “inactive” in assay [17]. The AC50 in assay [11] is 7.03 µM (active).

Take `CNC(=O)Oc1ccccc1OC(C)C`: the outcome in assay [1] is “inactive”; in [3], “inactive”; in assay [4], “inactive”; with CD40, CD40 (gene 958) [5], “inactive”; in [6], “inactive”; in assay [7], “inactive”. For the same molecule, the result in assay [8], in assay [9], in assay [10], in [11], in [12] and in assay [13] was inactive. In addition, the outcome is “inactive” in [14]; “inactive” in [15]; “inactive” with CD38, CD38 (gene 952); “inactive” with CD40, CD40 (gene 958) [16]; “inactive” in the assay with CD69, CD69 (gene 969); “inactive” in assay [17]. Further, in assay [2], the AC50 was 0.147 µM (active).

As to `CCCN(CCOc1c(Cl)cc(Cl)cc1Cl)C(=O)n1ccnc1`, the outcome in [1], in assay [2], in assay [3], in assay [4], in assay [6] and in assay [7] was inactive. Further, the result in assay [9], in assay [10], in [13] and in [15] was inactive. Besides, the AC50 with CD40, CD40 (gene 958) [5] was 20 µM (active); in assay [8] it was 31.4 µM (active); in assay [11] it was 0.42 µM (active); in assay [12], 20 µM (active); in assay [14] it was 0.875 µM (active); in the assay with CD38, CD38 (gene 952), 30.7 µM (active). For the same molecule, the AC50 in the assay with CD40, CD40 (gene 958) [16] is 27.8 µM (active); with CD69, CD69 (gene 969), 14.9 µM (active); in [17], 29.6 µM (active).

As for `COC(=O)c1ccccc1S(=O)(=O)NC(=O)N(C)c1nc(C)nc(OC)n1`, the outcome in assay [1] was “inactive”; in assay [2], “inactive”; in assay [3], “inactive”; in assay [4], “inactive”; with CD40, CD40 (gene 958) [5], “inactive”; in assay [6] it was “inactive”. Besides, the result in assay [7], in assay [8], in assay [9], in [10], in assay [11] and in assay [12] was inactive. For the same molecule, the outcome in assay [13] is “inactive”; in assay [14], “inactive”; in [15], “inactive”; with CD38, CD38 (gene 952) it was “inactive”; in the assay with CD40, CD40 (gene 958) [16] it was “inactive”; with CD69, CD69 (gene 969), “inactive”. The outcome in [17] was inactive.

The record behind these values is PubChem BioAssay (EPA / NIEHS).
